Records with an inconclusive call do not appear. Calls of active or inactive are those of the source. Unless noted, calls follow the shape of the dose curve; as a rule, active = well fitted curve in the direction sought with a large enough effect in the repeat runs; inconclusive = weak or mixed curves; inactive = no such curve, though single readings can be large; an effect the other way counts as inactive or inconclusive.
Key:
[1] = A CellTox Green Cytotoxicity Assay to monitor cytotoxicity in HepG2 cells - 16 hour (AID 1224876); also: nearly all actives have a fitted effect of over 45% in size
In short: (§1)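 Real-time cytotoxicity: fluorescence of a cell-impermeant cyanine dye binding DNA of dead HepG2 cells, measured repeatedly (0–40 h) during compound exposure at 37 C. Cells seeded 600/well with reagent, dosed after 5 h.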

[2] = qHTS RealTime-Glo MT Cell Viability Assay in HepG2 cells - 32 hour (AID 1224877); also: nearly all actives have a fitted effect of over 55% in size
In short: (§2)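 Compound treatment began 5 h after plating HepG2 cells (600/well) with NanoLuc luciferase and prosubstrate. Plates stayed at 37 C for 40 h; luminescence was captured at six time points, 0 h through 40 h.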

[3] = A CellTox Green Cytotoxicity Assay to monitor cytotoxicity in HepG2 cells - 24 hour (AID 1224878); also: nearly all actives have a fitted effect of over 45% in size
In short: as §1

[4] = A CellTox Green Cytotoxicity Assay to monitor cytotoxicity in HepG2 cells - 40 hour (AID 1224879); also: nearly all actives have a fitted effect of over 40% in size
In short: as §1

[5] = qHTS RealTime-Glo MT Cell Viability Assay in HEK293 cells - 0 hour (AID 1224880); also: top concentration of the series differs between compounds; nearly all actives have a fitted effect of over 45% in size
In short: (§3)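 Luminescence, which tracks viable cell number through reduction of the prosubstrate to a NanoLuc substrate, was read over continuous 37 C culture. Cells (600/well) were premixed with reagent and rested 5 h before 23 nL of compound in DMSO was pinned.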

[6] = A CellTox Green Cytotoxicity Assay to monitor cytotoxicity in HEK293 cells - 32 hour (AID 1224881); also: nearly all actives have a fitted effect of over 40% in size
In short: (§4)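 Fluorescence from a DNA-binding dye excluded by viable cells was measured repeatedly in the same HEK293 wells (600 cells/well) during continuous compound exposure at 37 C. Each assay gives one read point: 0, 8, 16, 24, 32 or 40 h.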

[7] = A CellTox Green Cytotoxicity Assay to monitor cytotoxicity in HepG2 cells - 0 hour (AID 1224882); also: nearly all actives have a fitted effect of over 35% in size
In short: as §1

[8] = A CellTox Green Cytotoxicity Assay to monitor cytotoxicity in HepG2 cells - 32 hour (AID 1224883); also: nearly all actives have a fitted effect of over 50% in size
In short: as §1

[9] = A CellTox Green Cytotoxicity Assay to monitor cytotoxicity in HEK293 cells - 8 hour (AID 1224884); also: nearly all actives have a fitted effect of over 35% in size
In short: as §4

[10] = qHTS RealTime-Glo MT Cell Viability Assay in HepG2 cells - 16 hour (AID 1224885); also: nearly all actives have a fitted effect of over 50% in size
In short: as §2

[11] = qHTS RealTime-Glo MT Cell Viability Assay in HEK293 cells - 24 hour (AID 1224886); also: top concentration of the series differs between compounds; nearly all actives have a fitted effect of over 50% in size
In short: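 Quantitative high-throughput screen of the Tox21 10K library in HEK293: cells and RealTime-Glo reagents plated together, compound added at 5 h, luminescence monitored through 40 h at 37 C.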

[12] = qHTS RealTime-Glo MT Cell Viability Assay in HEK293 cells - 8 hour (AID 1224887); also: top concentration of the series differs between compounds; nearly all actives have a fitted effect of over 50% in size
In short: as §3

[13] = A CellTox Green Cytotoxicity Assay to monitor cytotoxicity in HEK293 cells - 16 hour (AID 1224888); also: nearly all actives have a fitted effect of over 35% in size
In short: as §4

[14] = qHTS RealTime-Glo MT Cell Viability Assay in HepG2 cells - 0 hour (AID 1224889); also: nearly all actives have a fitted effect of over 50% in size
In short: as §2

[15] = A CellTox Green Cytotoxicity Assay to monitor cytotoxicity in HepG2 cells - 8 hour (AID 1224890); also: nearly all actives have a fitted effect of over 45% in size
In short: as §1

[16] = qHTS assay to identify small molecule antagonists of the estrogen receptor alpha (ER-alpha) signaling pathway using the BG1 cell line in the presence of 0.1 nM 17-beta-estradiol - cell viability counter screen (AID 1259241); also: nearly all actives have a fitted effect of over 40% in size
In short: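 In this screen, hormone-deprived VM7Luc4E2 cells were seeded at 4,000 per well, dosed with compound and 0.1 nM estradiol final, and incubated 22 hr at 37C and 5% CO2; fluorogenic live-cell protease signal reported viability.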

[17] = qHTS assay to identify small molecule antagonists of the androgen receptor (AR) signaling pathway using the MDA cell line in the presence of 0.5 nM R1881 - cell viability counter screen (AID 1259242); also: nearly all actives have a fitted effect of over 45% in size
In short: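 Live-cell protease activity was measured by CellTiter-Fluor fluorescence after 30 min. Before that, MDA-kb2 MMTV-luciferase cells had 16 hr at 37C without CO2, exposed to test compounds and 0.5 nM R1881 final.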

[18] = molecular target: Estrogen receptor (Homo sapiens) (UniProt P03372); assay: qHTS assay to identify small molecule antagonists of the estrogen receptor alpha (ER-alpha) signaling pathway using the BG1 cell line in the presence of 0.1 nM 17-beta-estradiol (AID 1259244); also: nearly all actives have a fitted effect of over 50% in size
In short: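 Luciferase luminescence (ONE-Glo, 30 min at room temperature) was read after 22 hr at 37C exposure to compounds plus 17beta-estradiol at 0.1 nM final. Cells were VM7Luc4E2 with endogenous ER-alpha and an ERE-driven luciferase, pre-cultured 5 days in hormone-depleted medium.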

[19] = qHTS assay to identify small molecule HDAC inhibitors (AID 1259364)
In short: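 Luminescence read after 30 min room-temperature HDAC-Glo incubation measures cellular class I/II HDAC activity. Compounds were applied for 2 hr at 37 C to HCT-116 wild-type cells seeded the day before.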

[20] = qHTS assay to identify small molecule phospholipidosis (PLD) inducers (AID 1259344; active = well fitted curve in the direction sought with a large enough effect; an effect the other way counts as inactive or inconclusive)
In short: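 Read-out is LipidTOX Red fluorescence (ex 595/em 615) imaged in HepG2 cells after 24 h compound exposure at 37 C, with Hoechst nuclear counterstain (ex 352/em 461) allowing per-cell normalisation.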

Measured: Potency

Chain of Estrogen receptor (Homo sapiens) (P03372 whole entry, looked up): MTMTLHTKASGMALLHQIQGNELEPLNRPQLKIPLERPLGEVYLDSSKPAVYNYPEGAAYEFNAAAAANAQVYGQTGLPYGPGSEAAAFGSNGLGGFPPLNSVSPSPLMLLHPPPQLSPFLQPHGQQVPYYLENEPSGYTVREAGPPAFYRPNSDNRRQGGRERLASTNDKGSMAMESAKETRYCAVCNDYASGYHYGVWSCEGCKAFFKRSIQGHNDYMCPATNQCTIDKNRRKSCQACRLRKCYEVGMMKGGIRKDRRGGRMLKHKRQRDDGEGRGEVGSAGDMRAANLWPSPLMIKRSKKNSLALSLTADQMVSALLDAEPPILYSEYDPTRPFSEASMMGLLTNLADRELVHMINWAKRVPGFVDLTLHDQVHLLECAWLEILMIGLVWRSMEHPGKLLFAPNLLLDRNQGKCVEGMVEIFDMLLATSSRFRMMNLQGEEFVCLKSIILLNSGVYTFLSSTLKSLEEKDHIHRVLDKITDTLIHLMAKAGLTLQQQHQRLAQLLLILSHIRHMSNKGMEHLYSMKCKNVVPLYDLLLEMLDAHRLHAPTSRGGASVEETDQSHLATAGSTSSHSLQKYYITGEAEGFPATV

CCCCCC(=O)OCC
not listed: [20]
inactive: all other assays above

Cc1c(C(C)C)c(=O)n(-c2ccccc2)n1C
inactive: all assays above

OC(CCN1CCCCC1)(c1ccccc1)c1ccccc1
inactive: all assays above

Cc1nc([N+](=O)[O-])cn1-c1ccc([N+](=O)[O-])cc1
inactive: all assays above

C[Si]1(C)N[Si](C)(C)N[Si](C)(C)N1
not listed: [20]
inactive: all other assays above

CN[C@@H]1[C@@H](O)[C@@H](O[C@@H]2[C@H](O)[C@H](O[C@H]3OC(CN)=CC[C@H]3N)[C@@H](N)C[C@H]2N)OCC1(C)O (stereo partly specified)
not listed: [18]
inactive: all other assays above

C=CCOc1c(Br)cc(Br)cc1Br
not listed: [20]
inactive: all other assays above

From PubChem BioAssay (Tox21)
